Results taken from PubChem BioAssay (NCI).
Compounds without any hit were thinned out: in the full panel of roughly 83,000, 20% have a hit.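 Note: values are percent growth. 100 is the growth of untreated cells, values between 100 and 0 indicate rising inhibition; between -100 and 0 indicates cell death.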 Unmarked numbers belong to inactive results. Active and inactive are the calls of the source. The calls were made as follows: active = growth percent below 10; inactive = the rest.

System: HOP-62 NSCLC
Experiment: NCI-60 one-dose screen, 48 h (100 = growth as untreated, 0 = no growth, -100 = all killed)
Details: 10 µM unless noted

SMILES | growth
CC/C(=C(\c1ccc(Cl)cc1)c1ccc(OCCN2CCCCC2)cc1)c1ccc(O)cc1 | -9.16% (active)
CCOC(=O)c1[nH]cc2c1CCc1sc(Nc3ccccn3)nc1-2 | 92.3%
COc1cc(-c2ccc(-c3ccc(C(=N)N)cc3)s2)cc(OC)c1OC | 59.1%
CN(C)c1ccc([C@@H](C(=O)Nc2cccc([N+](=O)[O-])c2)N(C(=O)c2cc3ccccc3[nH]2)c2cccc([N+](=O)[O-])c2)cc1 | 88.7%
Cc1cccc(NC(=O)N/C(N)=N/c2nc3ccccc3s2)c1 | 30.3%
CN(C)c1ccc(/C=N\NC(=O)c2ccc3nc(-c4ccc(Cl)cc4)[nH]c3c2)cc1 | 60.5%
C=C1SC(=Nc2ccccc2Cl)N(C(=O)c2sc3ccccc3c2Cl)C1(C)C | 54.8%
CC[C@@H](C(=O)[C@@H](C)[C@@H](O)[C@H](C)[C@@H]1O[C@@H]([C@@H](CC)C(=O)ONC(=O)c2ccccc2O)CC[C@@H]1C)C1O[C@]2(C=CC(=O)[C@]3(CC[C@@](C)([C@H]4CC[C@](O)(CC)[C@H](C)O4)O3)O2)[C@H](C)C[C@@H]1C (some centres not stated) | 58.3%
Cc1ccc(NC(=O)c2cc3ccccc3cc2O)c(C)c1 | 89.3%
CCN(CC)CCOc1ccc2c(-c3ccccc3)c(-c3ccc(OC)cc3)c(=O)oc2c1 | 95%
CCOC(=O)C1=C(CC(O)c2ccc(OC)cc2OC)NC(=O)NC1c1ccccc1 (configuration not stated) | 97.8%
COc1nc(/C=C\Nc2ccc3c(c2)OCCOCCOCCOCCO3)nc(OC)n1 | 109%
